Experiment [1] in a line: NCI Yeast Anticancer Drug Screen. Data for the rad50 strain (AID 155).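 Also: 0% = growth of vehicle-only cultures of the same strain.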 The note with it: S. cerevisiae rad50 strain growth inhibition, stronger effect = higher value. The method, boiled down: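 Cells are treated with compound, grown, and their growth is then scored against vehicle-only cultures of the same repair-deficient yeast strain.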
Experiment [2] can be described thus: NCI Yeast Anticancer Drug Screen. Data for the mec2-1 strain (AID 157). The note with it: S. cerevisiae mec2-1 strain, stronger effect = higher value. The method, boiled down:
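Yeast mec2-1 mutant treated with compound. Readout: growth inhibition vs vehicle controls.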

Experiment [3] can be described thus: NCI Yeast Anticancer Drug Screen. Data for the sgs1 mgt1 strain (AID 161).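 Also: 0% = growth of cultures given vehicle only.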 Conditions: S. cerevisiae sgs1 mgt1 strain, stronger effect = higher value. The method, boiled down: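 Genetically altered yeast, compound exposure, growth inhibition relative to vehicle.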
A short description of experiment [4]: NCI Yeast Anticancer Drug Screen. Data for the cln2 rad14 strain (AID 165).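 Also: 0% = growth equal to vehicle treated cultures.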 The note with it: S. cerevisiae cln2 rad14 strain, stronger effect = higher value. The method, boiled down: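 cln2 rad14 yeast strain; compound exposure; growth inhibition read vs vehicle controls.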
Experiment [5] is described as follows: NCI Yeast Anticancer Drug Screen. Data for the bub3 strain (AID 167). The note with it: S. cerevisiae bub3 mutant strain, stronger effect = higher value. The method, boiled down:
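Part of a panel of yeast mutants defective in DNA damage repair or cell cycle regulation. Each strain is grown with compound, and inhibition is calculated relative to solvent-treated cultures.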

The nature of experiment [6]: NCI Yeast Anticancer Drug Screen. Data for the mlh1 rad18 strain (AID 175). Conditions: S. cerevisiae mlh1 rad18 strain growth inhibition, stronger effect = higher value. The method, boiled down:
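Yeast w/ defined DNA-repair lesions; compound exposure; growth vs vehicle controls → % inhibition.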

[7] abbreviates: at 5.0 µM (retest, dose inferred, filed as 0.5).
Setting [8] is: at 50.0 µM (retest, dose inferred, filed as 5.0).

This is part of a sample that, as a whole, favours compounds with a hit. Of some 79,000 tested, about 15% had one in any assay. Values without a mark were called inactive. Active and inactive are the calls of the source. Rule as the data show it: active = growth inhibition above about 70%; inactive = the rest.

In the case of `CCOC(=O)/C=C(\NC1CC(OC2C[C@](O)(C(C)=O)Cc3c(O)c4c(c(O)c32)C(=O)c2c(OC)cccc2C4=O)OC(C)C1O)C(=O)OCC` (some centres not stated), the growth inhibition in experiment [1] (setting [7]) is 44%; in experiment [1] (setting [8]), 95% (active); in experiment [1] (at 50.0 µM) it was 68.8%; in experiment [2] (setting [7]) it was 28%; in experiment [2] (setting [8]) it was 97% (active); in experiment [2] (at 50.0 µM), 74.3% (active). Also, the growth inhibition was 40% in experiment [3] (setting [7]); 95% (active) in experiment [3] (setting [8]); 90.5% (active) in experiment [3] (at 50.0 µM); 44% in experiment [4] (setting [7]); 92% (active) in experiment [4] (setting [8]); 88.7% (active) in experiment [4] (at 50.0 µM). Besides, the growth inhibition in experiment [5] (setting [7]) is 43%; in experiment [5] (setting [8]), 97% (active); in experiment [5] (at 50.0 µM), 87.5% (active); in experiment [6] (setting [7]) it was 34%; in experiment [6] (setting [8]), 96% (active); in experiment [6] (at 50.0 µM) it was 87.5% (active).
`O=C(C[n+]1ccccc1)c1ccc2ccc3ccc(Cl)cc3c2c1`: the growth inhibition in experiment [1] (setting [7]) is 4%; in experiment [1] (setting [8]), 67%; in experiment [1] (at 50.0 µM), 59.1%; in experiment [2] (setting [7]) it was 0%; in experiment [2] (setting [8]), 26%; in experiment [2] (at 50.0 µM), 32%. Moreover, the growth inhibition in experiment [3] (setting [7]) was 3%; in experiment [3] (setting [8]) it was 56%; in experiment [3] (at 50.0 µM), 35.5%; in experiment [4] (setting [7]) it was 2%; in experiment [4] (setting [8]), 39%; in experiment [4] (at 50.0 µM), -90.4%. For the same compound, the growth inhibition in experiment [5] (setting [7]) is -2%; in experiment [5] (setting [8]), 46%; in experiment [5] (at 50.0 µM), 2.15%; in experiment [6] (setting [7]), 29%; in experiment [6] (setting [8]), 82% (active); in experiment [6] (at 50.0 µM), 72.5% (active).
For `Cc1cc([N+](=O)[O-])cc(C)c1OC(=O)Nc1c(Cl)cccc1Cl`, the growth inhibition in experiment [1] (setting [7]) was 37%; in experiment [1] (setting [8]), 37%; in experiment [1] (at 50.0 µM), 31.6%; in experiment [2] (setting [7]), 30%; in experiment [2] (setting [8]), 45%; in experiment [2] (at 50.0 µM), 22.1%. Besides, the growth inhibition was 46% in experiment [3] (setting [7]); 71% (active) in experiment [3] (setting [8]); 55.4% in experiment [3] (at 50.0 µM); 32% in experiment [4] (setting [7]); 36% in experiment [4] (setting [8]); 22.1% in experiment [4] (at 50.0 µM). In addition, the growth inhibition was 24% in experiment [5] (setting [7]); 68% in experiment [5] (setting [8]); 23.1% in experiment [5] (at 50.0 µM); 48% in experiment [6] (setting [7]); 56% in experiment [6] (setting [8]); 24.1% in experiment [6] (at 50.0 µM).
For `Cc1ccc(C(=O)N2CCN(C(=O)c3ccc(C)cc3)c3ccccc32)cc1`, the growth inhibition was -14% in experiment [1] (setting [7]); 6% in experiment [1] (setting [8]); 42.5% in experiment [1] (at 50.0 µM); -13% in experiment [2] (setting [7]); -19% in experiment [2] (setting [8]); 33.7% in experiment [2] (at 50.0 µM). The growth inhibition in experiment [3] (setting [7]) is -10%; in experiment [3] (setting [8]) it was 30%; in experiment [3] (at 50.0 µM) it was 40.8%; in experiment [4] (setting [7]) it was -7%; in experiment [4] (setting [8]) it was 14%; in experiment [4] (at 50.0 µM), 36.6%. The growth inhibition in experiment [5] (setting [7]) was -3%; in experiment [5] (setting [8]) it was 43%; in experiment [5] (at 50.0 µM), 75.8% (active); in experiment [6] (setting [7]), -26%; in experiment [6] (setting [8]) it was 14%; in experiment [6] (at 50.0 µM), 18.9%.
Consider `CCN1CCC(O)(/C=C/c2ccccc2C)C(C(=O)/C=C/c2ccccc2C)C1` (configuration not stated), for which the growth inhibition in experiment [1] (setting [7]) is 8%; in experiment [1] (setting [8]), 84% (active); in experiment [1] (at 50.0 µM) it was 94.4% (active); in experiment [2] (setting [7]) it was -2%; in experiment [2] (setting [8]) it was 74% (active); in experiment [2] (at 50.0 µM) it was 98.2% (active). For the same compound, the growth inhibition was 3% in experiment [3] (setting [7]); 83% (active) in experiment [3] (setting [8]); 99.4% (active) in experiment [3] (at 50.0 µM); -2% in experiment [4] (setting [7]); 54% in experiment [4] (setting [8]); 92.2% (active) in experiment [4] (at 50.0 µM). In addition, the growth inhibition in experiment [5] (setting [7]) is 8%; in experiment [5] (setting [8]), 83% (active); in experiment [5] (at 50.0 µM) it was 98.5% (active); in experiment [6] (setting [7]), 4%; in experiment [6] (setting [8]), 93% (active); in experiment [6] (at 50.0 µM), 99.5% (active).
Regarding `O=C1Nc2ccccc2C(=O)C1(Cc1ccccc1)C(=O)c1ccccc1` (configuration not stated), the growth inhibition was 14% in experiment [1] (setting [7]); 26% in experiment [1] (setting [8]); 97% (active) in experiment [1] (at 50.0 µM); -1% in experiment [2] (setting [7]); -9% in experiment [2] (setting [8]); 97.2% (active) in experiment [2] (at 50.0 µM). Besides, the growth inhibition in experiment [3] (setting [7]) was 11%; in experiment [3] (setting [8]), 25%; in experiment [3] (at 50.0 µM) it was 97.5% (active); in experiment [4] (setting [7]), -1%; in experiment [4] (setting [8]), 10%; in experiment [4] (at 50.0 µM), 97.5% (active). The growth inhibition in experiment [5] (setting [7]) was 11%; in experiment [5] (setting [8]), 12%; in experiment [5] (at 50.0 µM), 97.5% (active); in experiment [6] (setting [7]), 4%; in experiment [6] (setting [8]), 33%; in experiment [6] (at 50.0 µM) it was 97.4% (active).
As to `NC(CSSCC(N)C(=O)Nc1ccc2ccccc2c1)C(=O)Nc1ccc2ccccc2c1` (configuration not stated), the growth inhibition was 42% in experiment [1] (setting [7]); 98% (active) in experiment [1] (setting [8]); 88.6% (active) in experiment [1] (at 50.0 µM); 42% in experiment [2] (setting [7]); 100% (active) in experiment [2] (setting [8]); 91.7% (active) in experiment [2] (at 50.0 µM). Also, the growth inhibition in experiment [3] (setting [7]) is 54%; in experiment [3] (setting [8]), 100% (active); in experiment [3] (at 50.0 µM), 91.7% (active); in experiment [4] (setting [7]), 21%; in experiment [4] (setting [8]), 99% (active); in experiment [4] (at 50.0 µM), 90.3% (active). Also, the growth inhibition in experiment [5] (setting [7]) was 37%; in experiment [5] (setting [8]), 99% (active); in experiment [5] (at 50.0 µM) it was 89.5% (active); in experiment [6] (setting [7]), 68%; in experiment [6] (setting [8]), 99% (active); in experiment [6] (at 50.0 µM), 88% (active).
`Oc1cccc2cc(Br)cnc12`: the growth inhibition was 24% in experiment [1] (setting [7]); 99% (active) in experiment [1] (setting [8]); 84% (active) in experiment [1] (at 50.0 µM); -17% in experiment [2] (setting [7]); 99% (active) in experiment [2] (setting [8]); 91.6% (active) in experiment [2] (at 50.0 µM). Also, the growth inhibition in experiment [3] (setting [7]) was -10%; in experiment [3] (setting [8]), 99% (active); in experiment [3] (at 50.0 µM), 81.5% (active); in experiment [4] (setting [7]), 2%; in experiment [4] (setting [8]), 99% (active); in experiment [4] (at 50.0 µM), 88.8% (active). In addition, the growth inhibition in experiment [5] (setting [7]) was -25%; in experiment [5] (setting [8]) it was 99% (active); in experiment [5] (at 50.0 µM), 88.2% (active); in experiment [6] (setting [7]) it was 21%; in experiment [6] (setting [8]) it was 99% (active); in experiment [6] (at 50.0 µM), 74.7% (active).
Take `OC1(c2ccccc2)c2ccccc2C(O)(c2ccccc2)c2cc3c(cc21)CCCC3` (configuration not stated): the growth inhibition in experiment [1] (setting [7]) is 81% (active); in experiment [1] (setting [8]), 96% (active); in experiment [1] (at 50.0 µM), 96.8% (active); in experiment [2] (setting [7]), 28%; in experiment [2] (setting [8]), 98% (active); in experiment [2] (at 50.0 µM) it was 97.5% (active). The growth inhibition is 17% in experiment [3] (setting [7]); 98% (active) in experiment [3] (setting [8]); 97.7% (active) in experiment [3] (at 50.0 µM); -3% in experiment [4] (setting [7]); 97% (active) in experiment [4] (setting [8]); 97.7% (active) in experiment [4] (at 50.0 µM). Besides, the growth inhibition is 17% in experiment [5] (setting [7]); 98% (active) in experiment [5] (setting [8]); 96% (active) in experiment [5] (at 50.0 µM); 51% in experiment [6] (setting [7]); 96% (active) in experiment [6] (setting [8]); 96.8% (active) in experiment [6] (at 50.0 µM).

The values above are taken from PubChem BioAssay (NCI).
